Hits are enriched below; roughly 28% of the tested compounds scored in any of these assays.
CYP2C19 inh – blockers of cytochrome P450 2C19 activity – biochemical, luminescence, ADME assay, primary screen. P33261. CYP2C19 Supersomes, luciferin-H EGE luminescence, 30 min. inhibition, % at 5 µM. 96,000 compounds, 21% hits. AID 778, 2007;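 active means CYP2C19 inhibition above a set limit at 5 µM in the primary screen, cut at about 50% in these data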;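 further: plate controls were negative control wells for no effect and 2.5 mM tranylcypromine positive control for full effect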
D1 allo mod – D1 CRE-luciferase signal change, two-sided – cell-based, HEK293 D1, dopamine EC30, D1 allosteric modulator project, primary screen; D(1A) dopamine receptor (Homo sapiens), P21728; dopamine EC30 potentiation; actives deviate in either direction; B-score at 10 µM; 58,000 compounds, 5.9% hits; AID 641, 2007;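 active means luminescence count or its row- and column-corrected plate score outside the 99.7% band of the plate's sample wells, on either side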
CYP2C9 activ – human CYP2C9 activators, primary screen, biochemical, luminescence. recombinant CYP2C9, luciferin-H conversion; hits give high values; factor 1 = untreated enzyme, 0 = blocked. 96,000 compounds, 1.4% hits. activation factor at 5 µM. AID 1024, 2008;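 active means activation factor of 2 or more for CYP2C9 at a 5 µM dose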;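 further: 0 = sulfaphenazole-blocked wells and 1 = vehicle-only wells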
CYP2C19 activ – human CYP2C19 activators, primary screen, biochemical, luminescence | Cytochrome P450 2C19 (Homo sapiens), P33261 | recombinant CYP2C19, luciferin-H EGE luminescence; hits give high values; 0 = fully inhibited enzyme, 1 = untreated enzyme | activation factor at 5 µM | 96,000 tested, under 10 active | AID 1025, 2008;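 active means activation factor of at least 2 at 5 µM in the primary screen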;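 further: 0 = wells with 2.5 mM tranylcypromine and 1 = vehicle-only wells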
CYP2C9 inhib – blockers of cytochrome P450 2C9 activity – biochemical, luminescence, ADME assay, primary screen; P11712; CYP2C9 Supersomes, luciferin-H conversion; inhibition, % at 5 µM; 96,000 compounds, 20% hits; AID 777, 2007;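 active means blocking of liver enzyme CYP2C9 beyond about 50% at 5 µM, limit read from the data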
hDAT+cocaine – changed hDAT dopamine uptake under cocaine IC80, either direction, primary screen, cocaine antagonist project, cell-based, LLC-PK1 hDAT, [14C]-dopamine uptake, MLSMR | Sodium-dependent dopamine transporter (Homo sapiens), Q01959 | LLC-PK1 hDAT cells, [14C]-dopamine uptake with cocaine IC80; actives deviate in either direction | B-score at 10 µM | 110,000 compounds, 1.3% hits;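 active means Z score or B-score, a plate-position-corrected score, falls beyond the plate's 99.7% confidence bounds, in either direction; inactive means both scores lie inside the 99.7% bounds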;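 further: scored against the spread of the other compound wells on the same plate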
Target sequence (Q01959 whole entry, looked up): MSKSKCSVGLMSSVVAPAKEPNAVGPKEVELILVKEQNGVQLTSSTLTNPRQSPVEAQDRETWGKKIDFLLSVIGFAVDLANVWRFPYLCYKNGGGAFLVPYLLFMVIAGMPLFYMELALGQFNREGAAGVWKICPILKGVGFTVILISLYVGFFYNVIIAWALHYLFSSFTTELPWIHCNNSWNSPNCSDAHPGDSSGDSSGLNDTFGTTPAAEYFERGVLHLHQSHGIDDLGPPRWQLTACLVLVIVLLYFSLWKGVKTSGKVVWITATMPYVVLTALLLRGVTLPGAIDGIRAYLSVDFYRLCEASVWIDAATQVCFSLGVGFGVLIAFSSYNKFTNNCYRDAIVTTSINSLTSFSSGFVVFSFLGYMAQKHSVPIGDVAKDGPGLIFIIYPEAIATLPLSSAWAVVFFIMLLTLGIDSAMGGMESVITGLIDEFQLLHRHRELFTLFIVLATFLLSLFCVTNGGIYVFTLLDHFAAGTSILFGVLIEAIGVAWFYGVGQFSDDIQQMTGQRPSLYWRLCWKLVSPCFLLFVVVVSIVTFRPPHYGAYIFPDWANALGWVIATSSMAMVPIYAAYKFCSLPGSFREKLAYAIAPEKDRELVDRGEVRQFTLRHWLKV
* = called active by the depositor.

O=C(Nc1cccc(F)c1)NC1(C(=O)N2CCN3CCCC3C2)CCCCC1 (stereo not drawn) was read as hDAT+cocaine 0.29.
Screening Cc1ccc2nc(SCC(=O)c3ccc4c(c3)OCO4)[nH]c2c1 returned CYP2C19 inh 41, CYP2C9 activ 0.3, CYP2C19 activ 0.6, CYP2C9 inhib 69* and hDAT+cocaine 0.76.
O=C(O)c1cccnc1SC1CC(=O)N(Cc2ccccc2)C1=O (stereo not drawn) was read as CYP2C19 inh -13, D1 allo mod 0.15, CYP2C9 activ 1, CYP2C19 activ 1.1, CYP2C9 inhib 4 and hDAT+cocaine -0.54.
`O=C(CSc1nnc(-c2cccs2)n1-c1ccccc1)N1CCCc2ccccc21` gave CYP2C19 inh 49, CYP2C9 activ 0.1, CYP2C19 activ 0.5, CYP2C9 inhib 85* and hDAT+cocaine 0.11.
Screening Cc1cccc(CN2CCN(CC(=O)NCc3ccc(F)cc3)C2=O)c1 returned D1 allo mod -0.24 and hDAT+cocaine -0.013.
`CC1(C(=O)Nc2nnc(SCc3ccccc3)s2)Cc2ccccc2C(=O)O1` (stereo not drawn) gave CYP2C19 inh 15, CYP2C9 activ 0.2, CYP2C19 activ 0.9, CYP2C9 inhib 79* and hDAT+cocaine -0.2.
Screening CCOC(=O)N1CCN(CC(=O)Nc2ccc(C)c(Br)c2)CC1 returned CYP2C19 inh 51*, D1 allo mod -0.0067, CYP2C9 activ 0.7, CYP2C19 activ 0.5, CYP2C9 inhib 28 and hDAT+cocaine 0.96.
Screening O=C(NCc1ccc2c(c1)OCO2)c1cccc(N2CCCC2=O)c1 returned CYP2C19 inh 69*, D1 allo mod 0, CYP2C9 activ 0.4, CYP2C19 activ 0.3, CYP2C9 inhib 61* and hDAT+cocaine -0.43.
For Cc1[nH]c(=O)c(C#N)c(C)c1Br the results were CYP2C19 inh -5, D1 allo mod -0.61, CYP2C9 activ 1.1, CYP2C19 activ 1.1, CYP2C9 inhib -12 and hDAT+cocaine -0.026.
`c1ccc(CN2CCN(c3ncnc4c3[nH]c3ccccc34)CC2)cc1` gave CYP2C19 inh 54*, D1 allo mod -4.9*, CYP2C9 activ 0.5, CYP2C19 activ 0.5, CYP2C9 inhib 55* and hDAT+cocaine 2.9.
For CCSc1nnc(NC(=O)c2csc3c2CCCC3)s1 the results were CYP2C19 inh -2, D1 allo mod 0.15, CYP2C9 activ 1, CYP2C19 activ 1, CYP2C9 inhib 0 and hDAT+cocaine 0.15.
`COc1ccc(-n2nnnc2SCC(N)=O)cc1` gave CYP2C19 inh -11, D1 allo mod -0.09, CYP2C9 activ 1.1, CYP2C19 activ 1.1, CYP2C9 inhib -15 and hDAT+cocaine -1.5.
CCOC(=O)CC(=O)CSc1nc2ccccc2c(=O)n1-c1ccc(C(=O)N2CCOCC2)cc1 was read as CYP2C19 inh 86*, D1 allo mod -0.64, CYP2C9 activ 0.3, CYP2C19 activ 0.1, CYP2C9 inhib 73* and hDAT+cocaine 1.1.
For CCOC(=O)n1c(=O)n(Cc2ccccc2Cl)c2ccccc21 the results were CYP2C19 inh 85*, CYP2C9 activ 0.5, CYP2C19 activ 0.2, CYP2C9 inhib 48 and hDAT+cocaine -0.6.
Screening CCC(C(=O)NCc1ccco1)N(C(=O)CNS(=O)(=O)c1ccccc1)c1ccc(OC)cc1 (stereo not drawn) returned CYP2C19 inh 34, CYP2C9 activ 0.9, CYP2C19 activ 0.7, CYP2C9 inhib 10 and hDAT+cocaine 1.5.
For O=C(NCCc1ccccc1)C1CCCN(S(=O)(=O)c2cnc[nH]2)C1 (stereo not drawn) the results were CYP2C19 inh 85*, D1 allo mod -0.31, CYP2C9 activ 0.4, CYP2C19 activ 0.2, CYP2C9 inhib 59* and hDAT+cocaine -1.1.
For CCc1cccc(CC)c1N(COC)C(=O)Cn1c(C(C)O)nc2ccccc21 (stereo not drawn) the results were CYP2C19 inh 6, D1 allo mod -0.055, CYP2C9 activ 0.9, CYP2C19 activ 0.9, CYP2C9 inhib 6 and hDAT+cocaine 0.27.
`CCOc1ccc(OCC)c(NS(=O)(=O)c2cccc3nsnc23)c1` gave CYP2C19 inh 24, CYP2C9 activ 0.7, CYP2C19 activ 0.8, CYP2C9 inhib 33 and hDAT+cocaine 0.02.
Screening O=C(CCC1COc2ccccc2O1)Nc1cccnc1 (stereo not drawn) returned CYP2C19 inh 81*, D1 allo mod 0.4, CYP2C9 activ 0.5, CYP2C19 activ 0.2 and CYP2C9 inhib 45.
Screening COc1ccc(NS(=O)(=O)c2ccc3c(c2)n(C)c(=O)n3C)cc1 returned CYP2C19 inh 27, CYP2C9 activ 0.3, CYP2C19 activ 0.7, CYP2C9 inhib 74* and hDAT+cocaine 0.85.
For Cc1ccc2oc(=O)c3cnn(CC(=O)Nc4cc(-c5cccc(F)c5)no4)c3c2c1 the results were hDAT+cocaine -0.13.
Cc1cccc(NS(=O)(=O)c2c(C)n[nH]c2C)c1 was read as CYP2C19 inh 68*, CYP2C9 activ 0.2, CYP2C19 activ 0.3, CYP2C9 inhib 79* and hDAT+cocaine 0.31.
Screening Cc1ccc2[nH]c3c(N4CCN(Cc5ccc6c(c5)OCO6)CC4)ncnc3c2c1 returned CYP2C19 inh 50*, CYP2C9 activ 0.1, CYP2C19 activ 0.5 and CYP2C9 inhib 88*.
Screening CCOc1ccccc1NS(=O)(=O)c1cccc2nsnc12 returned CYP2C19 inh 91*, CYP2C9 activ 0.7, CYP2C19 activ 0.1, CYP2C9 inhib 29 and hDAT+cocaine 0.081.
For Cc1nn(C(C)C(=O)NNC(=S)Nc2ccc(Cl)cc2)c(C)c1[N+](=O)[O-] (stereo not drawn) the results were CYP2C19 inh 0, CYP2C9 activ 0.4, CYP2C19 activ 1, CYP2C9 inhib 64* and hDAT+cocaine 0.072.
COCC(C)OC(=O)C(C#N)c1nc2ccccc2nc1N1CCN(Cc2ccccc2)CC1 (stereo not drawn) was read as CYP2C19 inh 74*, D1 allo mod 0.009, CYP2C9 activ 0.1, CYP2C19 activ 0.3, CYP2C9 inhib 90* and hDAT+cocaine 1.1.
For CCCCC(=O)NC(N1CCCCC1)C(Cl)(Cl)Cl (stereo not drawn) the results were CYP2C19 inh 59*, CYP2C9 activ 0.8, CYP2C19 activ 0.4, CYP2C9 inhib 18 and hDAT+cocaine -0.4.
`CC(NC(=O)CC1Nc2ccccc2NC1=O)c1ccccc1` (stereo not drawn) gave CYP2C19 inh 14, CYP2C9 activ 1.5, CYP2C19 activ 0.9, CYP2C9 inhib -53 and hDAT+cocaine -0.038.
Screening COc1ccc(-n2c(O)cnc2Nc2nc(C)cc(C)n2)cc1OC returned CYP2C19 inh 2, CYP2C9 activ 1, CYP2C19 activ 1, CYP2C9 inhib 2 and hDAT+cocaine 1.6.

Screens from PubChem BioAssay.
